Records with an inconclusive call do not appear. Activity calls are given as the source filed them. Unless noted, calls come from the whole dose curve; as a rule, active = well fitted curve in the direction sought with a large enough effect in the repeat runs; inconclusive = weak or mixed curves; inactive = no such curve, though single readings can be large; an effect the other way counts as inactive or inconclusive.
Assays:
[1] = qHTS assay for small molecule agonists of the p53 signaling pathway (AID 651631; calls by dose curve; note: nearly all actives have a fitted effect of over 15% in size)
Method in brief: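 p53RE-bla HCT-116 cells; compounds 16 h, 37 °C; LiveBLAzer B/G FRET substrate 2 h RT; fluorescence intensity read-out, qHTS format.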

[2] = qHTS assay for small molecules that induce genotoxicity in human embryonic kidney cells expressing luciferase-tagged ATAD5 (AID 651632); note: nearly all actives have a fitted effect of over 15% in size; note: potency is the fitted concentration of half-maximal effect
Method in brief: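 A rise in luciferase signal from ATAD5-tagged HEK293T cells marks genetic stress. Cells were exposed to compounds for 16 hr at 37C, 5% CO2, then luciferase was quantified after a 30 min room-temperature incubation with Amplite.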

[3] = qHTS assay for small molecule agonists of the p53 signaling pathway - cell viability (AID 651633; calls by dose curve;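 note: p53RE-bla HCT reporter cells with a stable beta-lactamase p53 reporter; series mostly up to about 83 µM; nearly all actives have a fitted effect of over 30% in size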)
Method in brief: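 p53RE-bla cells, seeded at 4,000 per well and rested 5 h at 37 C/5% CO2, received compounds in DMSO for 16 h at 37 C. CellTiter-Glo was then added, and luminescence was read after 30 min at room temperature to gauge cytotoxicity.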

[4] = qHTS assay for small molecules that induce genotoxicity in human embryonic kidney cells expressing luciferase-tagged ATAD5 - cell viability (AID 651634; calls by dose curve; note: nearly all actives have a fitted effect of over 25% in size)
Method in brief: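 Cytotoxicity counter-readout: after 15.5 hr compound treatment at 37C, live-cell protease activity in ATAD5-luciferase HEK293T cells measured by CellTiter-Fluor fluorescence, 30 min development at 37C.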

[5] = qHTS assay for small molecule disruptors of the mitochondrial membrane potential - cell viability (AID 720634; calls by dose curve;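 note: human HepG2 liver cancer cells; series mostly up to about 83 µM; nearly all actives have a fitted effect of over 20% in size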)
Method in brief: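 Cytotoxicity was quantified from ATP content by CellTiter-Glo luminescence in the same wells as the MMP dye read-out. HepG2 (2,000 cells/well) were plated overnight and exposed to compounds for 1 hr at 37 C.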

[6] = qHTS assay for small molecule disruptors of the mitochondrial membrane potential (AID 720635)
Method in brief: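 HepG2 cells (2,000/well) attached overnight at 37C, then took compound for 1 hr at 37C, 5% CO2. Mito-MPS dye was added for 30 min; fluorescence was read at 490/535 nm (monomers) and 540/590 nm (aggregates).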

[7] = qHTS assay to test for compound auto fluorescence at 590 nm (red) in HepG2 cells (AID 720674)
Method in brief: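 Compound auto-fluorescence is scored relative to Rose Bengal sodium, measured at 540/590 nm in live HepG2 cultures after 1 hr compound contact (37 C, 5% CO2).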

[8] = qHTS assay to test for compound auto fluorescence at 535 nm (green) in HepG2 cells (AID 720675)
[9] = qHTS assay to test for compound auto fluorescence at 460 nm (blue) in HEK293 cells (AID 720678)
Method in brief: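 Triamterene serves as the blue fluorophore standard. Compound signal at 405/460 nm is read in HEK293 wells (2,000 cells, 10% dialyzed FBS) after overnight treatment at 37C.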

[10] = qHTS assay to test for compound auto fluorescence at 590 nm (red) in HEK293 cells (AID 720679)
Method in brief: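 We plated HEK293 cells in 10% dialyzed FBS medium, let them adhere for 4-5 hr, then added 23 nL compound. Overnight at 37C and 5% CO2 preceded fluorescence measurement at 540/590nm.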

[11] = qHTS assay to test for compound auto fluorescence at 535 nm (green) in HEK293 cells (AID 720680)
[12] = qHTS assay to test for compound auto fluorescence at 460 nm (blue) in HEK293 cell free culture (AID 720681)
Method in brief: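 Test compounds were pinned into cell-free culture medium (DMEM with 10% FBS) and fluorescence was read directly at Ex/Em 405/460 nm. Signals were expressed as fluorescence equivalents of triamterene, with DMSO vehicle as control.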

[13] = qHTS assay to test for compound auto fluorescence at 535 nm (green) in HEK293 cell free culture (AID 720682)
Method in brief: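 Cell-free medium (DMEM, 10% FBS) receives compound or DMSO by pintool. Plate read directly at Ex 485/Em 535 nm. Signal converted to fluorescein equivalency.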

[14] = qHTS assay to test for compound auto fluorescence at 590 nm (red) in HEK293 cell free culture (AID 720683)
Method in brief: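 Tox21 10K library compounds were pinned into cell-free DMEM with 10% FBS and fluorescence was read at excitation 540 nm. Activity is expressed as Rose Bengal sodium equivalency.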

[15] = qHTS assay to test for compound auto fluorescence at 590 nm (red) in HepG2 cell free culture (AID 720684)
Method in brief: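 Ex 540 / Em 590 nm read of compound in cell-free MEM (10% FBS). Rose Bengal sodium reference.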

[16] = qHTS assay to test for compound auto fluorescence at 460 nm (blue) in HepG2 cell free culture (AID 720685)
Method in brief: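 Cell-free plates of MEM plus 10% FBS received 23 nL compound or DMSO vehicle; blue-channel (405/460 nm) intensity scored against triamterene as reference fluorophore.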

[17] = qHTS assay to test for compound auto fluorescence at 460 nm (blue) in HepG2 cells (AID 720687)
Method in brief: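 Cells (2,000/well in MEM with 10% FBS) attached overnight at 37 C, then were exposed to compound or DMSO for 1 hr at 37 C, 5% CO2. Fluorescence read at Ex/Em 405/460 nm, expressed as triamterene-equivalent signal.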

[18] = molecular target: Glucocorticoid receptor (Homo sapiens) (UniProt P04150); assay: qHTS assay to identify small molecule antagonists of the glucocorticoid receptor (GR) signaling pathway (AID 720692; active = well fitted inhibition curve with a large enough effect in the signal ratio in the repeat runs, not every such curve was filed as active; the % refers to the signal ratio)
Chain of Glucocorticoid receptor (Homo sapiens) (P04150 whole entry, looked up): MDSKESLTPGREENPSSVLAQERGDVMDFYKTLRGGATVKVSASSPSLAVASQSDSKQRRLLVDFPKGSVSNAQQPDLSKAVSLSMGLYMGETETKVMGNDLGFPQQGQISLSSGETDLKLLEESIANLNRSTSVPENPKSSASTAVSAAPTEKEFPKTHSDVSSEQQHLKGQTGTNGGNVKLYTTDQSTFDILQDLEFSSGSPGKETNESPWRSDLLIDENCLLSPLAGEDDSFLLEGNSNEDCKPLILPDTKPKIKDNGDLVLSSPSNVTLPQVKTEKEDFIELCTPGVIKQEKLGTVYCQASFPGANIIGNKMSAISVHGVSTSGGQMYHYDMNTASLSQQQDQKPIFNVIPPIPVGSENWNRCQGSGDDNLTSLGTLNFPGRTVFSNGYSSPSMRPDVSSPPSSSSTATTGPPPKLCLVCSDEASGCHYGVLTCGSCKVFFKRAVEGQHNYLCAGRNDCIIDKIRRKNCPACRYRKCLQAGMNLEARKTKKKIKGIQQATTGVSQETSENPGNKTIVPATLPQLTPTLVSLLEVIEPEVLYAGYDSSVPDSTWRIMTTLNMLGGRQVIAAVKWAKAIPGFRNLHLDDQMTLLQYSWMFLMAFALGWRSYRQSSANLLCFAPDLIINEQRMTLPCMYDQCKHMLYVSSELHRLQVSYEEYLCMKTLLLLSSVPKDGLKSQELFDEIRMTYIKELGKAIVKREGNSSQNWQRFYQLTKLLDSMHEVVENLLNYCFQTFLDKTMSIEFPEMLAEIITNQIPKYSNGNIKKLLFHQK
Method in brief: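 Inhibition of dexamethasone-driven (5 nM final) beta-lactamase expression was measured in GRE-reporter HeLa cells over 18 h at 37C. Fluorescence was read after 2 h with the B/G FRET substrate at room temperature.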

[19] = qHTS assay to test for compound auto fluorescence at 535 nm (green) in HepG2 cell free culture (AID 720686)
[20] = molecular target: Glucocorticoid receptor (Homo sapiens) (UniProt P04150); assay: qHTS assay to identify small molecule agonists of the glucocorticoid receptor (GR) signaling pathway (AID 720691; active = well fitted activation curve with a large enough effect in the signal ratio in the repeat runs, not every such curve was filed as active; the % refers to the signal ratio)
Method in brief: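 Agonist-mode qHTS in HeLa cells stably expressing a glucocorticoid-response-element beta-lactamase reporter. Fluorescence intensity read with FRET substrate (2 h, room temperature) after 18 h compound treatment at 37 C.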
% is set by controls: 0 for no effect and ±100 for the full control effect.

C[N+]1(CC2COC(c3ccccc3)(c3ccccc3)O2)CCCCC1 (stereo not given)
inactive: Potency [1] | Potency [2] | Potency [3] | Potency [4] | outcome [5] | Potency [6] | outcome [7] | outcome [8] | outcome [9] | outcome [10] | outcome [11] | outcome [12] | outcome [13] | outcome [14] | outcome [15] | outcome [16] | outcome [17] | Potency [18]

COc1cc(-c2ccc(=O)[nH]n2)ccc1OC(F)F
inactive: Potency [1] | Potency [3] | Potency [4] | outcome [5] | Potency [6] | outcome [7] | outcome [8] | outcome [9] | outcome [10] | outcome [11] | outcome [12] | outcome [13] | outcome [14] | outcome [15] | outcome [16] | outcome [19] | outcome [17]
active: Potency [2] 13.3 µM

CCOC(=O)c1ccccc1
inactive: Potency [1] | Potency [2] | Potency [3] | Potency [4] | outcome [5] | Potency [6] | outcome [7] | outcome [8] | outcome [9] | outcome [10] | outcome [12] | outcome [13] | outcome [14] | outcome [15] | outcome [16] | outcome [19] | outcome [17] | Potency [20] | Potency [18]

CO[C@@]1(NC(=O)CSC[C@@H](N)C(=O)O)C(=O)N2C(C(=O)O)=C(CSc3nnnn3C)CS[C@@H]21
inactive: Potency [1] | Potency [2] | Potency [3] | Potency [4] | outcome [5] | Potency [6] | outcome [7] | outcome [8] | outcome [9] | outcome [10] | outcome [13] | outcome [14] | outcome [15] | outcome [16] | outcome [19] | outcome [17]

CN1[C@@H]2CC[C@H]1CC(OC(=O)C(O)c1ccccc1)C2 (stereo not given in full)
inactive: Potency [1] | Potency [2] | Potency [3] | Potency [4] | outcome [5] | Potency [6] | outcome [7] | outcome [8] | outcome [9] | outcome [10] | outcome [11] | outcome [13] | outcome [14] | outcome [15] | outcome [16] | outcome [17]

CCC1C(=O)OCC1Cc1cncn1C (stereo not given)
inactive: Potency [1] | Potency [2] | Potency [3] | Potency [4] | outcome [5] | Potency [6] | outcome [7] | outcome [8] | outcome [9] | outcome [10] | outcome [11] | outcome [12] | outcome [13] | outcome [14] | outcome [15] | outcome [16] | outcome [19] | outcome [17]

CCCO[Si](OCCC)(OCCC)OCCC
inactive: Potency [1] | Potency [2] | Potency [3] | Potency [4] | outcome [5] | Potency [6] | outcome [7] | outcome [8] | outcome [9] | outcome [10] | outcome [11] | outcome [12] | outcome [13] | outcome [14] | outcome [15] | outcome [16] | outcome [19] | outcome [17] | Potency [20] | Potency [18]

COc1ccc2cc1Oc1cc3c(cc1OC)CC[N+](C)(C)[C@H]3Cc1ccc(cc1)Oc1c(OC)c(OC)cc3c1[C@@H](C2)[N+](C)(C)CC3
inactive: Potency [1] | Potency [2] | Potency [3] | Potency [4] | outcome [5] | Potency [6] | outcome [7] | outcome [8] | outcome [9] | outcome [10] | outcome [11] | outcome [12] | outcome [13] | outcome [14] | outcome [15] | outcome [16] | outcome [19] | outcome [17] | Potency [20] | Potency [18]

C=CC(C)(CCC=C(C)C)OC(=O)CC (stereo not given)
inactive: Potency [1] | Potency [2] | Potency [3] | Potency [4] | outcome [5] | Potency [6] | outcome [7] | outcome [8] | outcome [9] | outcome [10] | outcome [12] | outcome [13] | outcome [14] | outcome [15] | outcome [16] | Potency [20] | Potency [18]

Cc1cccc(C)c1NC(=O)CC12CCCN1CCC2
inactive: Potency [1] | Potency [2] | Potency [3] | Potency [4] | outcome [5] | Potency [6] | outcome [7] | outcome [8] | outcome [9] | outcome [10] | outcome [11] | outcome [12] | outcome [13] | outcome [14] | outcome [15] | outcome [16] | outcome [17] | Potency [20] | Potency [18]

CC(COc1ccccc1)NN (stereo not given)
inactive: Potency [1] | Potency [2] | Potency [3] | Potency [4] | outcome [5] | Potency [6] | outcome [7] | outcome [8] | outcome [10] | outcome [11] | outcome [12] | outcome [13] | outcome [14] | outcome [15] | outcome [16] | outcome [19] | outcome [17] | Potency [18]

CN(C)C(=O)Oc1ccc[n+](C)c1
inactive: Potency [1] | Potency [2] | Potency [3] | Potency [4] | outcome [5] | Potency [6] | outcome [7] | outcome [8] | outcome [9] | outcome [10] | outcome [11] | outcome [12] | outcome [13] | outcome [15] | outcome [16] | outcome [19] | outcome [17] | Potency [18]

CC(=O)Oc1cccc(C)c1
inactive: Potency [1] | Potency [2] | Potency [3] | Potency [4] | outcome [5] | Potency [6] | outcome [7] | outcome [8] | outcome [10] | outcome [11] | outcome [12] | outcome [13] | outcome [14] | outcome [15] | outcome [16] | outcome [17]

NCCCC[C@H](N[C@@H](CCc1ccccc1)C(=O)O)C(=O)N1CCC[C@H]1C(=O)O
inactive: Potency [1] | Potency [2] | Potency [3] | Potency [4] | outcome [5] | Potency [6] | fluorescence, relative to Rose Bengal [7] 0.575% [at 18.6 µM] | fluorescence, % of fluorescein control [8] -0.177% [at 18.6 µM] | fluorescence, % of triamterene [9] -0.377% [at 18.6 µM] | fluorescence, % of fluorescent control [10] -0.247% [at 18.6 µM] | fluorescence, % of fluorescein [11] -0.012% [at 18.6 µM] | activity change [13] -0.028% [at 18.6 µM] | fluorescence, % of fluorescent control [14] 0.14% [at 18.6 µM] | fluorescence, % of Rose Bengal [15] -0.221% [at 18.6 µM] | fluorescence, % of fluorescent control [16] -0.005% [at 18.6 µM] | fluorescence, % of fluorescein control [19] -0.127% [at 18.6 µM] | Potency [18]

— PubChem BioAssay (Tox21)
